The text below walks through data of the supplement of paper PMC10037445.

Structures are written as SMILES. Values joined by “and” are separate entries in the source; they are usually repeats but may differ in a detail not shown here. Identical values can stand only once. Whole data set: some 2,900 compounds, median “NF-kB SEAP reporter activity, fold change vs agonist alone” near 0.99, cut for the highest 2% near 2.6. The full list was thinned out, with the highest values kept by preference.

The subject of test [1] is RAW-Dual. Description: NF-kB SEAP reporter activity, fold change vs agonist alone; cytotoxicity flag (confluency mask): not cytotoxic; higher = enhanced NF-kB activity. In short, it runs like this: (§1)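 After 50 nL of library stock was delivered by pin tool to RAW-Dual macrophages (50,000 cells/well, DMEM, 384-well plates), a PRR agonist was added 1 h later and the plates were kept at 37 °C, 5% CO2. Twenty hours later, IRF was read from supernatant by QuantiLuc luminescence and NF-κB by QuantiBlue absorbance at 620 nm. Reporter activity is stated as fold change over agonist-alone wells. Wells with IncuCyte confluency under 70% of agonist controls in both mask sets were counted as cytotoxic.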

The test system of test [2] is RAW-Dual. Description: NF-kB SEAP reporter activity, fold change vs agonist alone; higher = enhanced NF-kB activity. As to conditions: library stock concentration (final ~1000-fold dilution): 10 mM. In short, it runs like this:
as §1

Test [3] concerns RAW-Dual. Description: NF-kB SEAP reporter activity, fold change vs agonist alone; cytotoxicity flag (confluency mask): cytotoxic (confluency <70% of control); higher = enhanced NF-kB activity. In short, it runs like this: as §1
The mark [4] stands for this setting: agonist: ODN 1826 (TLR9) 0.5 ug/mL.
[5] abbreviates: agonist: Pam2CSK4 (TLR2/6) 0.1 ug/mL.
The mark [6] stands for this setting: agonist: Pam3CSK4 (TLR2/1) 0.1 ug/mL.
Where [7] appears, read: cytotoxicity flag (confluency mask): not cytotoxic, agonist: Imiquimod (TLR7) […].
Setting [8] is: cytotoxicity flag (confluency mask): not cytotoxic, agonist: MPLA (TLR4) […].

With `Cc1[nH]nc(C(F)(F)F)c1Cc1sc2c(c1C(=O)N1CC(C)(O)CO1)c(=O)n(C)c(=O)n2C(C)C` (centres undefined) (library stock concentration (final ~1000-fold dilution): 10 mM), the “NF-kB SEAP reporter activity” value worked out at 1.81 in test [1] (agonist: LPS (TLR4) 0.1 ug/mL), 1.27 in test [1] (setting [4]), 0.918 in test [1] (setting [5]) and 1.06 in test [1] (setting [6]).

Regarding `Cc1[nH]nc(C(F)(F)F)c1Cc1sc2c(c1C(=O)N1CC(C)(O)CO1)c(=O)n(C)c(=O)n2C(C)C` (centres undefined), the “NF-kB SEAP reporter activity” value was 1.11 in test [2] (setting [7]) and 1.25 in test [2] (setting [8]).

As for `Cc1cc(C)nc(NC(=S)N2CCN(Cc3ccc(C(F)(F)F)cc3)CC2)c1` (library stock concentration (final ~1000-fold dilution): 10 mM), the “NF-kB SEAP reporter activity” value in test [1] (agonist: LPS (TLR4) 0.1 ug/mL) is 0.783; in test [1] (setting [4]), 0.834; in test [1] (setting [5]) it was 0.805; in test [1] (setting [6]), 0.809.

With `Cc1cc(N=Nc2ccc3c(c2)CCC(=O)N3)c(N)cc1O`, the “NF-kB SEAP reporter activity” value in test [2] (setting [7]) came out at 1.35; in test [2] (setting [8]) it was 1.77.

Turning to `Cc1cc(N=Nc2ccc(S(=O)(=O)Nc3ccccn3)cc2)c(N)cc1O` (library stock concentration (final ~1000-fold dilution): 10 mM), the “NF-kB SEAP reporter activity” value in test [1] (agonist: LPS (TLR4) 0.1 ug/mL) came to 3.77; in test [1] (setting [4]) it was 2.32; in test [1] (setting [5]) it was 0.966; in test [1] (setting [6]) it was 2.13.

For `Cc1cc(N=Nc2ccc3c(c2)CCC(=O)N3)c(N)cc1O` (library stock concentration (final ~1000-fold dilution): 10 mM), the “NF-kB SEAP reporter activity” value stood at 1.42 in test [1] (agonist: LPS (TLR4) 0.1 ug/mL), 1.33 in test [1] (setting [4]), 0.692 in test [1] (setting [5]) and 1.22 in test [1] (setting [6]).

As for `CC(=O)N1CCC(Nc2cc(C(=O)NCC(O)CN3CCc4ccccc4C3)ncn2)CC1` (centres undefined), the “NF-kB SEAP reporter activity” value came to 0.92 in test [2] (setting [7]) and 1.03 in test [2] (setting [8]).

Consider `CC(=O)N1CCC(Nc2cc(C(=O)NCC(O)CN3CCc4ccccc4C3)ncn2)CC1` (centres undefined) (library stock concentration (final ~1000-fold dilution): 10 mM), for which the “NF-kB SEAP reporter activity” value was 1.08 in test [1] (agonist: LPS (TLR4) 0.1 ug/mL), 0.948 in test [1] (setting [4]), 1.13 in test [1] (setting [5]) and 1.17 in test [1] (setting [6]).

As for `CC1c2cccc(O)c2C(=O)C2=C(O)C3(O)C(=O)C(C(N)=O)=C(O)C(N(C)C)C3C(O)C21` (centres undefined), the “NF-kB SEAP reporter activity” value in test [2] (setting [8]) was found to be 1.13.

For the compound `CC1c2cccc(O)c2C(=O)C2=C(O)C3(O)C(=O)C(C(N)=O)=C(O)C(N(C)C)C3C(O)C21` (centres undefined) (library stock concentration (final ~1000-fold dilution): 10 mM), the “NF-kB SEAP reporter activity” value in test [1] (agonist: LPS (TLR4) 0.1 ug/mL) came out at 1.81; in test [1] (setting [4]), 0.966; in test [1] (setting [5]), 0.896; in test [1] (setting [6]), 0.885.

Turning to `O=C(O)C1=C/C(=N\Nc2ccc(S(=O)(=O)Nc3ccccn3)cc2)C=CC1=O`, the entries for the “NF-kB SEAP reporter activity” value in test [2] (setting [7]) and in test [2] (setting [8]) were 1.07 and 1.31, respectively.

In the case of `O=C(c1ccccc1)C(O)O`, in test [2] (setting [8]), the “NF-kB SEAP reporter activity” value turned out to be 1.19.

With `O=C(c1ccccc1)C(O)O` (library stock concentration (final ~1000-fold dilution): 10 mM), the “NF-kB SEAP reporter activity” value in test [1] (agonist: LPS (TLR4) 0.1 ug/mL) is 1.12; in test [1] (setting [4]) it was 1.04; in test [1] (setting [5]), 1.14; in test [1] (setting [6]) it was 1.07.

Turning to `Cc1cc(C)nc(NC(=S)N2CCN(Cc3ccc(C(F)(F)F)cc3)CC2)c1`, the “NF-kB SEAP reporter activity” value in test [2] (setting [7]) came to 0.758; in test [2] (setting [8]), 0.954.

Regarding `Cc1cc(N=Nc2ccc(S(=O)(=O)Nc3ccccn3)cc2)c(N)cc1O`, the “NF-kB SEAP reporter activity” value in test [2] (setting [7]) turned out to be 1.38; in test [2] (setting [8]), 2.48.

As to `O=C(O)C1=C/C(=N\Nc2ccc(S(=O)(=O)Nc3ccccn3)cc2)C=CC1=O` (library stock concentration (final ~1000-fold dilution): 10 mM), the “NF-kB SEAP reporter activity” value in test [1] (agonist: LPS (TLR4) 0.1 ug/mL) stood at 1.65; in test [1] (setting [4]) it was 1.26; in test [1] (setting [5]), 0.969; in test [1] (setting [6]) it was 0.851.

In the case of `CCC(=O)OC1CC(=O)OC(C)C/C=C/C=C/C(O)C(C)CC(CC=O)C(OC2OC(C)C(OC3CC(C)(O)C(OC(=O)CC)C(C)O3)C(N(C)C)C2O)C1OC` (centres undefined), the “NF-kB SEAP reporter activity” value in test [2] (setting [7]) came out at 0.961; in test [2] (setting [8]), 1.07.

Regarding `CCC(=O)OC1CC(=O)OC(C)C/C=C/C=C/C(O)C(C)CC(CC=O)C(OC2OC(C)C(OC3CC(C)(O)C(OC(=O)CC)C(C)O3)C(N(C)C)C2O)C1OC` (centres undefined) (library stock concentration (final ~1000-fold dilution): 10 mM), the “NF-kB SEAP reporter activity” value was found to be 0.93 in test [1] (agonist: LPS (TLR4) 0.1 ug/mL), 1.02 in test [1] (setting [4]), 1.06 in test [1] (setting [5]) and 1.21 in test [1] (setting [6]).

Consider `COc1ccc2c(c1O)-c1c(O)c(OC)cc3c1C(C2)[N+](C)(C)CC3` (centres undefined) (library stock concentration (final ~1000-fold dilution): 10 mM), for which the “NF-kB SEAP reporter activity” value was 1.1 and 1.18 in test [1] (agonist: LPS (TLR4) 0.1 ug/mL); 0.935 and 1.11 in test [1] (setting [4]); 1.01 and 1.08 in test [1] (setting [5]); 0.967 and 1.08 in test [1] (setting [6]).

For the compound `CC(C)(NS(=O)(=O)c1ccc2c(Cl)cnc(NC(=N)N)c2c1)C(=O)O.Cl` (library stock concentration (final ~1000-fold dilution): 10 mM), the “NF-kB SEAP reporter activity” value in test [1] (agonist: LPS (TLR4) 0.1 ug/mL) came to 1.1; in test [1] (setting [4]) it was 1.01; in test [1] (setting [5]), 0.913; in test [1] (setting [6]) it was 0.764.

For the compound `CC(C)(NS(=O)(=O)c1ccc2c(Cl)cnc(NC(=N)N)c2c1)C(=O)O.Cl`, the “NF-kB SEAP reporter activity” value in test [2] (setting [7]) stood at 0.99; in test [2] (setting [8]) it was 0.923.

With `Cl.Nc1ncccc1-c1nc2ccc(-c3ccccc3)nc2n1-c1ccc(C2(N)CCC2)cc1` (library stock concentration (final ~1000-fold dilution): 10 mM), the “NF-kB SEAP reporter activity” value in test [3] (agonist: LPS (TLR4) 0.1 ug/mL) worked out at 0.954; in test [3] (setting [4]), 0.218; in test [3] (setting [5]) it was 0.921; in test [3] (setting [6]), 1.38.

For the compound `Cl.Nc1ncccc1-c1nc2ccc(-c3ccccc3)nc2n1-c1ccc(C2(N)CCC2)cc1`, the “NF-kB SEAP reporter activity” value in test [2] (cytotoxicity flag (confluency mask): cytotoxic (confluency <70% of control), agonist: Imiquimod (TLR7) […]) is 1.7; in test [2] (cytotoxicity flag (confluency mask): cytotoxic (confluency <70% of control), agonist: MPLA (TLR4) […]) it was 1.8.

For the compound `COc1cc2c(cc1OC)C1CC(OC(=O)C(N)C(C)C)C(CC(C)C)CN1CC2.Cc1ccc(S(=O)(=O)O)cc1.Cc1ccc(S(=O)(=O)O)cc1` (centres undefined) (library stock concentration (final ~1000-fold dilution): 10 mM), the “NF-kB SEAP reporter activity” value in test [1] (agonist: LPS (TLR4) 0.1 ug/mL) came to 1.11; in test [1] (setting [4]), 0.207; in test [1] (setting [5]), 0.856; in test [1] (setting [6]), 0.889.

With `COc1cc2c(cc1OC)C1CC(OC(=O)C(N)C(C)C)C(CC(C)C)CN1CC2.Cc1ccc(S(=O)(=O)O)cc1.Cc1ccc(S(=O)(=O)O)cc1` (centres undefined), the “NF-kB SEAP reporter activity” value came out at 1.07 in test [2] (setting [7]) and 1.11 in test [2] (setting [8]).
